The text below walks through data of PubChem BioAssay.

SMILES strings stand for the structures. Inconclusive results are not listed. For some assays here: Potency and affinity values are given separately. Activity calls are given as the source filed them.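 The calls were made as follows, unless noted: active = thallium flux through the channel raised or lowered by more than 3 SD from vehicle-only wells, actives on both sides; inactive = the rest.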

A short description of test [1]: P. berghei load reduction in hepatocytes – cell-based, HepG2, luciferase luminescence, HepG2 viability, primary screen (AID 624349; in the data active = parasite load remaining mostly below about 12%, no sharp cut-off; inactive = mostly above about 10%;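 also: 100% = mean of DMSO negative control wells on the same plate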). The conditions noted are these: P. berghei liver stage in HepG2, luciferase luminescence, concentration not given here; parasite load remaining: stronger effect = lower value; viability: measured here: HepG2 viability without parasites.
Test [2] has as its system Neuropilin-2 / VEGF-C interaction (human). Briefly: small molecules blocking Neuropilin-2/VEGF-C interaction – biochemical, microplate binding format, z-score (AID 743281; call rule not given here). The note with it: microplate NRP2/VEGF-C binding assay; stronger effect = lower value.
A short description of test [3]: modulation of C. elegans fzo-1 (AID 1259413; call rule not given here;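 also: fzo-1 mutant C. elegans worms in liquid wells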). The note with it: C. elegans fzo-1 modulator screen, mean read-out; stronger effect = higher value.
The nature of test [4]: EMT-state selective cytotoxicity in co-culture – imaging, PC-3E GFP, TEM4-18 mCherry, primary screen (AID 1345086;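 active = compounds killing one labelled cell type while sparing the other, by normalised counts and ratio limits, not self-fluorescent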;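 also: cells exposed to compound for 72 h before imaging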;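 as to red/green cell ratio (normalised): normalised mesenchymal count divided by normalised epithelial count so high means epithelial killing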). The note with it: PC-3E GFP / TEM4-18 mCherry co-culture, imaging cell counts, at 1 µM.
In test [5] the test system is Aerobactin synthetase IucA (Klebsiella pneumoniae). Kind of test: inhibition of K. pneumoniae IucA enzyme – biochemical, Tocris library, absorbance (AID 1345561; call rule not given here;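 also: 100% = enzyme without compound and 0% = no enzyme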). The conditions noted are these: purified IucA enzyme assay, absorbance (OD) read-out; stronger effect = lower value;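 tested at 8 µM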.
Test [6] is described as follows: viability loss in pontine glioma line – cell-based, SU-DIPG-XIII, MIPE4.0, CellTiter-Glo, qHTS, dose response (AID 1347061; cut-off not given, nearly all actives have AC50 up to about 37 µM;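 also: cells exposed to compound for 48 hours before readout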). The note with it: CellTiter-Glo ATP luminescence. For orientation: ATP-based viability assays read luminescence as a measure of living cells.
A short description of test [7]: viability loss in pontine glioma line – cell-based, SU-DIPG-IV, MIPE4.0, CellTiter-Glo, qHTS, dose response (AID 1347063; cut-off not given, nearly all actives have AC50 up to about 30 µM;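 also: compound exposure lasted 48 hours before the viability readout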). The conditions noted are these: CellTiter-Glo ATP luminescence.
Test [8] can be described thus: growth inhibition of DIPG cells – cell-based, MIPE4.0 library, CellTiter-Glo luminescence, qHTS (AID 1347066; cut-off not given, nearly all actives have AC50 up to about 30 µM;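 also: cells exposed to compound for 48 hours before readout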). The conditions noted are these: SU-DIPG-VI viability, CellTiter-Glo ATP luminescence.
Test [9] is described as follows: viability loss with induced miR-34 in A549 – imaging, A549 dox-inducible miR-34, nuclei and caspase counts, primary screen (AID 1347080;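 active = compounds whose cell count with miR-34 switched on is under 0.7 times the count with it off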). The note with it: A549 miR-34 inducible, Hoechst nuclei count, 48 h.
For test [10], the target named is NAD(+) hydrolase SARM1 (Homo sapiens) (UniProt Q6SZW1). Briefly: blocking NAD cleavage by SARM1 SAM-TIR – cell lysate, NAD-Glo luminescence (AID 1508614;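 active = compound whose remaining NAD level is above about 45 nM, limit read from the data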;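 also: higher remaining NAD means stronger inhibition of SARM1 NADase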). The note with it: SAM-TIR HEK293T lysate NADase, at 1 µM, stronger effect = higher value.
The target in test [11] is Mitogen-activated protein kinase 7 (Homo sapiens) (UniProt Q13164). Kind of test: Gal4-ERK5 driven luciferase induction – cell-based, HTS, primary screen (AID 1508626;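 active = luciferase signal above three times the same-plate solvent-only control wells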;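 also: luciferase driven by Gal4-ERK5 fusion binding five Gal4 sites before minimal TATA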). The note with it: HeLa Gal4-ERK5 transactivation, 18 h, at 5 µM, stronger effect = higher value.
Test [12] is described as follows: galactose survival enhancers in mitochondrial complex I cybrids – cell-based, galactose medium, ATP luminescence, primary screen (AID 1645843;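 active = z-score of at least 1.8 in each of two replicates, scored against plate mean and spread of sample wells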;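 also: positive z means more ATP and so rescue of galactose-driven cybrid death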). The note with it: complex I mutant cybrid cells, 72 h, stronger effect = higher value.
The subject of test [13] is F380Y. Kind of test: BK channel mutant inhibitors and activators – cell-based, U2OS BacMam, thallium flux, beta subunits, selectivity assay, profiling panel (AID 1259406).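 Also: initial slope of Thallos dye fluorescence rise after thallium is added; log ratio against the mean of 0.3% DMSO vehicle wells on the same plate.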 The conditions noted are these: U2OS BacMam BK variants, at 30 µM.
Test [14] relates to F380Y/beta1. The description is as above. The conditions noted are these: U2OS BacMam BK variants, at 30 µM.
For test [15], the system named is F380Y/beta2Delta. The test is described as above. The note with it: U2OS BacMam BK variants, at 30 µM.
Test [16] concerns F380Y/beta4. Described as above. The conditions noted are these: U2OS BacMam BK variants, at 30 µM.
Test [17] addresses Calcium-activated potassium channel subunit alpha-1 (Homo sapiens) + Leucine-rich repeat-containing protein 26 (Homo sapiens) (UniProt Q12791+Q2I0M4). The test is described as above. The conditions noted are these: U2OS BacMam BK variants, F380Y/Slo1WT/gamma1, at 30 µM.
For test [18], the system named is R275C. Described as above. The conditions noted are these: U2OS BacMam BK variants, at 30 µM.
Test [19] relates to R275C/beta1. The description is as above. The note with it: U2OS BacMam BK variants, at 30 µM.
Test [20] concerns R275C/beta2Delta. Described as above. The note with it: U2OS BacMam BK variants, at 30 µM.
Test [21] has as its system R275C/beta4. The test is described as above. The conditions noted are these: U2OS BacMam BK variants, at 30 µM.
Test [22] has as its system R275C/Slo1WT/beta2. Described as above. The note with it: U2OS BacMam BK variants, at 30 µM.
Test [23] in a line: antimalarial activity against Dd2 strain (AID 2302;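 active = growth inhibition above 50% at the single 2 µM test dose, taken to imply half-maximal potency below 2 µM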;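 also: 0% = DMSO untreated growth and 100% = chloroquine plus artemisinin killed control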). The conditions noted are these: P. falciparum Dd2 in RBCs, LDH growth readout, 72 h; at 2 µM; stronger effect = higher value.
The nature of test [24]: human hepatoma cell viability loss – ATP luminescence, cytotoxicity control for P. falciparum antimalarial project, primary screen (AID 2303;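 active = inhibition above 50%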;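 also: 0% = DMSO wells and 100% = digitonin-killed cells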). The note with it: HepG2 viability, 24-48 h, at 10 µM, stronger effect = higher value.
For test [25], the target named is L-lactate dehydrogenase (Plasmodium falciparum (isolate CDC / Honduras)) (UniProt Q27743). Kind of test: PfLDH activity inhibition – cell lysate, 3D7 strain, counter-screen for P. falciparum growth inhibition project (AID 2304; call rule not given here;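 also: 0% = vehicle and 100% = reference inhibitor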). The note with it: P. falciparum 3D7 crude extract, LDH APAD/NBT absorbance; at 2 µM; stronger effect = higher value. (Counterscreens check selectivity or assay interference.)

Test [26] can be described thus: inhibition of 3D7 malaria parasite growth – strain 3D7 (AID 2306; call rule not given here;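 also: 0% = DMSO wells and 100% = chloroquine plus artemisinin control wells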). The conditions noted are these: P. falciparum 3D7 erythrocytic growth, LDH absorbance, 72 h; at 2 µM; stronger effect = higher value.
Test [27] addresses Calcium-dependent protein kinase 1 (Plasmodium falciparum (isolate 3D7)) (UniProt P62344). Kind of test: PfCDPK1 kinase inhibitors, biochemical, TCAMS library (AID 1159585; cut-off not given, nearly all actives have IC50 up to about 0.98 µM;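 also: inhibitors leave more ATP so luminescence rises with inhibition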). The note with it: recombinant PfCDPK1, Kinase-Glo ATP depletion luminescence.
Test [28] concerns the target Plasmodium falciparum protein kinase 6 (PK6, PF3D7_1337100) (UniProt Q8IDW1). Kind of test: PfPK6 kinase inhibitors, biochemical, TCAMS library (AID 1159586; call rule not given here). The note with it: recombinant PfPK6, Kinase-Glo ATP depletion luminescence. (Kinase-Glo reads ATP consumption through a luciferase reaction.)
Test [29] addresses Protein kinase 7 (PK7), Plasmodium falciparum 3D7 (PF3D7_0213400) (UniProt Q7YTF7). Kind of test: inhibition of Plasmodium PK7 catalytic activity – biochemical, TCAMS antimalarial set, Kinase-Glo luminescence (AID 1159587; call rule not given here). The note with it: recombinant PfPK7, Kinase-Glo ATP depletion luminescence.
Test [30] has as its target Calcium-dependent protein kinase 4 (Plasmodium falciparum (isolate 3D7)) (UniProt Q8IBS5). Briefly: PfCDPK4 kinase inhibitors, biochemical, TCAMS library (AID 1159588; cut-off not given, nearly all actives have IC50 up to about 0.91 µM). The note with it: recombinant PfCDPK4, Kinase-Glo ATP depletion luminescence.

As usually defined, the viability is the share of living cells, or the viability signal relative to a control. In general, remaining activity refers to the signal under treatment as a percentage of the control signal. What is called inhibition is the drop in the measured response relative to a control, in per cent.

Chain of Calcium-activated potassium channel subunit alpha-1 (Homo sapiens) + Leucine-rich repeat-containing protein 26 (Homo sapiens) (Q2I0M4 whole entry, looked up, one chain of several): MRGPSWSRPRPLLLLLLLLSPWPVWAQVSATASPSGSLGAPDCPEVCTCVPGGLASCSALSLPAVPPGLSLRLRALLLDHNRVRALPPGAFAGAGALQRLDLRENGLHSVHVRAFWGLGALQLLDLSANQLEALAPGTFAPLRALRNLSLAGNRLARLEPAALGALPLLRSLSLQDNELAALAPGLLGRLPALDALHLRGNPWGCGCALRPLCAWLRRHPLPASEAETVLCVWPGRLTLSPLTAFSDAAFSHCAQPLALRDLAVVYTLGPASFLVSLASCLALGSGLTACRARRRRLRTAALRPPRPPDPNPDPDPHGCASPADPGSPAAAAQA
Chain of NAD(+) hydrolase SARM1 (Homo sapiens) (Q6SZW1 whole entry, looked up, the tested form may be a part): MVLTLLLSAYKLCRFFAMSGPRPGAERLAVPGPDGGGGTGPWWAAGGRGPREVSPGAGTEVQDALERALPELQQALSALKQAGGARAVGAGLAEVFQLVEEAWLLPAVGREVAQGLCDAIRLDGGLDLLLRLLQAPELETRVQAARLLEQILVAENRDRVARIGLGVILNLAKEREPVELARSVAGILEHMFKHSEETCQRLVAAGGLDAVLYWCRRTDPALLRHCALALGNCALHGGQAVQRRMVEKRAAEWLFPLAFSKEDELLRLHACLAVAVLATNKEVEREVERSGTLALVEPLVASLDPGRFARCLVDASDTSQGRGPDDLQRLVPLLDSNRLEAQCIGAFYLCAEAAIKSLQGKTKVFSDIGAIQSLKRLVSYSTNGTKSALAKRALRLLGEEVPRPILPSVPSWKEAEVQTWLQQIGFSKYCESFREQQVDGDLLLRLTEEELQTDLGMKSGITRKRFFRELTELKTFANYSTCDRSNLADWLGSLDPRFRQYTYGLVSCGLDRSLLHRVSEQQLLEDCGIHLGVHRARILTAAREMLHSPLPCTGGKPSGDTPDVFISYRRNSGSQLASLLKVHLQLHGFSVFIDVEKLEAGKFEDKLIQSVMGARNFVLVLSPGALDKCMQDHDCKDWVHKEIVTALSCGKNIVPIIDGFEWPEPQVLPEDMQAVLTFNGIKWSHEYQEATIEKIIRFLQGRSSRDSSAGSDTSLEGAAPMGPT
Chain of Mitogen-activated protein kinase 7 (Homo sapiens) (Q13164 whole entry, looked up, the tested form may be a part): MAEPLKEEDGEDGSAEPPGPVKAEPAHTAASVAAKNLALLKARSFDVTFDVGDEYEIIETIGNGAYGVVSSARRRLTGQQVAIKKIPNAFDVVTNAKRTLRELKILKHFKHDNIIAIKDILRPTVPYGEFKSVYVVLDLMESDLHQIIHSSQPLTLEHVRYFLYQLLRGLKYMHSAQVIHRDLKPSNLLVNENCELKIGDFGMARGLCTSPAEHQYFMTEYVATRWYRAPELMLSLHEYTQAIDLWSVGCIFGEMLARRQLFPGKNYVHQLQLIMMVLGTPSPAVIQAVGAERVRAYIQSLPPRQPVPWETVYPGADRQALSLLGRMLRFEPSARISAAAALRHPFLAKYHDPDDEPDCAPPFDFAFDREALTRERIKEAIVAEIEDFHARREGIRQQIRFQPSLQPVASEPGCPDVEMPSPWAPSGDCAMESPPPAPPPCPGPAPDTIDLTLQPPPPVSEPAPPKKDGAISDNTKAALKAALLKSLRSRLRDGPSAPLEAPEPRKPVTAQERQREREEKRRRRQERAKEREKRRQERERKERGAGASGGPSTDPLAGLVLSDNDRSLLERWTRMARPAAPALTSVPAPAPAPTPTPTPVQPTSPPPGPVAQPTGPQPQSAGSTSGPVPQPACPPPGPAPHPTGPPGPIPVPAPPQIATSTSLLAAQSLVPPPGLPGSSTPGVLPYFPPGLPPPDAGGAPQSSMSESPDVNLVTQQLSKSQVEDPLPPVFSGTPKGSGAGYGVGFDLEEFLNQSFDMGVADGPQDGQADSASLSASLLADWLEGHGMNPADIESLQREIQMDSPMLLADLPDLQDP
Chain of Plasmodium falciparum protein kinase 6 (PK6, PF3D7_1337100) (Q8IDW1 1-305): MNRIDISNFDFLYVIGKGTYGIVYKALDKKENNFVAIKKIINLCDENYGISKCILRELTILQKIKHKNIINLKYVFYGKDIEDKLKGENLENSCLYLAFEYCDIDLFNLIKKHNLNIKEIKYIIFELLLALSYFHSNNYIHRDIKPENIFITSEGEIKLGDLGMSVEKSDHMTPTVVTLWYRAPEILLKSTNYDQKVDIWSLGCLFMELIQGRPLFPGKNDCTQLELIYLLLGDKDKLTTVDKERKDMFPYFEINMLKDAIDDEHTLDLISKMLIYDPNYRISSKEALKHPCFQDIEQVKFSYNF
Chain of Calcium-dependent protein kinase 4 (Plasmodium falciparum (isolate 3D7)) (Q8IBS5 whole entry, looked up): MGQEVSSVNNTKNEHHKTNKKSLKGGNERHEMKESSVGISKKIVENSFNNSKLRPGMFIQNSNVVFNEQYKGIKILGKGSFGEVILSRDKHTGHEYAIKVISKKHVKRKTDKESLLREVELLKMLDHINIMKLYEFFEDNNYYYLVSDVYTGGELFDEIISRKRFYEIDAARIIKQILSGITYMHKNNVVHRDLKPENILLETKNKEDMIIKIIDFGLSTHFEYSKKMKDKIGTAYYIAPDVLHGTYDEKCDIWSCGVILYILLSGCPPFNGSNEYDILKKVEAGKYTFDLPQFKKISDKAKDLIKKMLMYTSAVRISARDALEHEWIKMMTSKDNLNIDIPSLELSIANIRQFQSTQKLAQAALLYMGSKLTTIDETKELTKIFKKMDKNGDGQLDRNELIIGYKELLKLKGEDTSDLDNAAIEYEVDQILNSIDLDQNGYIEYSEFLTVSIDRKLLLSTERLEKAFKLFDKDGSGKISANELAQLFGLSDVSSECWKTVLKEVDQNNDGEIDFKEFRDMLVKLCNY
Chain of L-lactate dehydrogenase (Plasmodium falciparum (isolate CDC / Honduras)) (Q27743 whole entry, looked up): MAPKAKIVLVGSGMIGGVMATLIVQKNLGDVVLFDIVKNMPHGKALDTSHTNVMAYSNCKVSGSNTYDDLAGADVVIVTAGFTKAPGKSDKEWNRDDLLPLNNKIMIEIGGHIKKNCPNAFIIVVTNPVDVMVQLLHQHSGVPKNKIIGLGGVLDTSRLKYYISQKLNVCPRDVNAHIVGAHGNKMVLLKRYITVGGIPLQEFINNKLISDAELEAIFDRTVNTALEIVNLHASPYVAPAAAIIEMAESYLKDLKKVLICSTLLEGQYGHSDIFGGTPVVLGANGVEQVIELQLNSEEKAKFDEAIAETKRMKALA
Chain of Protein kinase 7 (PK7), Plasmodium falciparum 3D7 (PF3D7_0213400) (Q7YTF7 1-343): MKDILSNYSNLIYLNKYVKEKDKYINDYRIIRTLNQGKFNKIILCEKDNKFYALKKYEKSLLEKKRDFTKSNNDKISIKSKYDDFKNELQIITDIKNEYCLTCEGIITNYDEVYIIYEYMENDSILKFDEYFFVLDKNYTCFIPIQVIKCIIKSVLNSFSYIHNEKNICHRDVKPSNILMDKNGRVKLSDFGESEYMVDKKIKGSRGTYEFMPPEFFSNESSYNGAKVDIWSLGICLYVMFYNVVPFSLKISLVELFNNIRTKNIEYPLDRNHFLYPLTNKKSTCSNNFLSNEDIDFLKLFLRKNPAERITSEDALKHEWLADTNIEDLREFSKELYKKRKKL
Chain of Calcium-dependent protein kinase 1 (Plasmodium falciparum (isolate 3D7)) (P62344 whole entry, looked up): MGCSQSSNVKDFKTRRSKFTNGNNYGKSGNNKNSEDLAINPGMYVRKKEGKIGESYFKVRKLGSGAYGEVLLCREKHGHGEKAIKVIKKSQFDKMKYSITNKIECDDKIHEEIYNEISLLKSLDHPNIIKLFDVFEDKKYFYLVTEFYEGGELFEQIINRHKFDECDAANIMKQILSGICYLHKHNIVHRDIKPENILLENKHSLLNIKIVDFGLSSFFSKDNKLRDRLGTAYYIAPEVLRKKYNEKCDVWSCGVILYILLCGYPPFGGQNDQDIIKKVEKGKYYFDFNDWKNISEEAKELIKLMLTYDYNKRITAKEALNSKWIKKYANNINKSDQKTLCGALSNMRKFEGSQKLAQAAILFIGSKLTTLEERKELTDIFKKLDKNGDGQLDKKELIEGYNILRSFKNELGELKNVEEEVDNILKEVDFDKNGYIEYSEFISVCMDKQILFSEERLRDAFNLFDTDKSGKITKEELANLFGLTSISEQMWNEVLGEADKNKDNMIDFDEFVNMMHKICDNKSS

As for `CCOC(=O)c1cncn1[C@H](C)c1ccccc1`, in [1], the parasite load remaining is 110% (inactive). The compound further had a viability in test [1] of 75.6%. In addition, the values for the z-score in test [2] and in test [12] were 0.0538 (inactive) and -0.35 (inactive), respectively. For the same compound, the mean signal in [3] was 274 (inactive). Moreover, the red/green cell ratio (normalised) in test [4] (actives lie on both sides) was 0.98 (inactive). Besides, the figures for the normalised cell number in [4] (measured here: epithelial PC-3E GFP cell survival) and in test [4] (measured here: mesenchymal TEM4-18 mCherry cell survival) were 0.95 and 0.93, respectively. For the same compound, the remaining activity in test [5] was 122% (inactive). The outcome in test [6], in test [7] and in [8] was inactive. Also, the fold change in [9] (stronger effect = lower value) is 0.964 (inactive); in test [9] (measured here: relative caspase fold change +Dox/-Dox), 0.785. For the same compound, the cell count in [9] (measured here: total cells with miR-34 induction, stronger effect = lower value) amounted to 9210; in test [9] (measured here: total cells without miR-34 induction), 9560. Moreover, the remaining NAD in [10] is 10 nM (inactive). Further, in [11], the luciferase signal was 52 AU (inactive). Besides, the log fold change Tl+ flux in [13] is -0.0483 (inactive); in [14] it was -0.0564 (inactive); in test [15], -0.0261 (inactive); in test [16], -0.0155 (inactive); in [17] it was 0.0279 (inactive); in test [18] it was 0.000434 (inactive). Further, the log fold change Tl+ flux in test [19] was 0.000109 (inactive); in [20], 0.0419 (inactive); in test [21] it was 0.0313 (inactive); in [22], 0.023 (inactive).
Regarding `O=c1[nH]c(=S)[nH]c(O)c1C=C1C=CC=N1`, the log fold change Tl+ flux in test [13] was 0.0328 (inactive); in test [14], 0.0561 (inactive); in test [15] it was 0.06 (inactive); in test [16], 0.0563 (inactive); in test [17], 0.0242 (inactive); in [18] it was 0.0249 (inactive). Also, the log fold change Tl+ flux was 0.101 (inactive) in test [19], 0.0741 (inactive) in test [20], 0.0391 (inactive) in test [21] and -0.0255 (inactive) in [22].
Turning to `N#CC(C#N)=Cc1cccnc1`, the log fold change Tl+ flux was 0.00869 (inactive) in [13]; 0.00181 (inactive) in test [14]; -0.0117 (inactive) in test [15]; -0.0312 (inactive) in [16]; 6.5e-05 (inactive) in test [17]; -0.0132 (inactive) in [18]. Besides, the log fold change Tl+ flux in test [19] is -0.0358 (inactive); in test [20] it was -0.0205 (inactive); in [21], 0.025 (inactive); in test [22], -0.0203 (inactive).
On to `CNCCN(C)C(=O)Oc1c(Br)c(C)nc(C)c1-c1ccc(Oc2ccc(OC(F)(F)F)cc2)cc1`, for which the growth inhibition in [23] and in [26] was 98% (active) throughout. The inhibition in [24] is 19% (inactive); in test [25], 2% (inactive). Moreover, the result in test [27], in test [28], in [29] and in [30] was inactive.
